A549 tox = counter-screen for Nrf2 inhibitors: cytotoxicity in A549 cells. A549 ARE-Fluc cells, CellTiter-Fluor viability, 18-24 h. Potency, µM (titrated, usually from 46 µM), for the others: at the highest dose activity change, negative = cytotoxicity, usual class: inhibitors. 0.16% of 390,000 active; note: potency is the fitted concentration of half-maximal effect; % is set by controls: 0 for no effect and ±100 for the full control effect
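A549 ARE-Fluc cells in 5% FBS OPTI-MEM, 5000 cells/well, rested 2 h then exposed to compounds in concentration-response for 18-24 h at 37 °C. Viability by CellTiter-Fluor fluorescence (Ex 405/Em 525) after 30 min; luciferase luminescence (BugLite, 15 min, RT) read afterwards.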
Nrf2 inh = inhibitors of Nrf2 signaling; A549 ARE-Fluc reporter, luciferase luminescence, 18-24 h; Potency, µM (highest dose often 46 µM), for the others: at the highest dose activity change, negative = inhibition, most hits filed as inhibitors; 2.1% of 360,000 active; AID 504444; note: potency is the fitted concentration of half-maximal effect; % is set by controls: 0 for no effect and ±100 for the full control effect; nearly all actives have a fitted effect of over 60% in size
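Concentration-response testing used A549 ARE_Fluc cells at 5000 cells/well. Following an 18-24 h compound incubation, viability was read by fluorescence (Ex 405/Em 525) and luciferase output by luminescence.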
ALOX12 inh = ALOX12 (human) lipoxygenase inhibition. P18054. purified 12hLO, xylenol orange hydroperoxide absorbance. Potency, µM (titrated, usually from 108 µM), without a hit: at the highest dose activity change, negative = inhibition, hits mostly inhibitors. 1.1% of 580,000 active; note: potency is the fitted concentration of half-maximal effect; % is set by controls: 0 for no effect and ±100 for the full control effect
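Hydroperoxide product was detected by ferrous iron/xylenol orange as the 573 to 405 nm absorbance ratio. Arachidonic acid at 40 uM (final) was turned over for 30 min at room temperature by 150 nM human 12hLO, pH 7.0 Hepes buffer, after 15 min compound preincubation.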
LDHA block = inhibitors of human lactate dehydrogenase A; activity change, % (values are at about 110 or 230 µM); purified LDHA, NADH/diaphorase-resazurin fluorescence; active compounds read low; 0.15% of 480,000 active; AID 1347041; in the data active = activity change below about -30%; inconclusive = mostly about -25% to -30%;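 note: plate controls were DMSO wells for no effect and wells without enzyme for full effect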
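Human LDH5 (2 nM) was incubated with 0.06 mM NADH and 0.2 mM pyruvate for 5 min at room temperature in Tris pH 7.4. Remaining NADH was coupled through diaphorase/resazurin, and resorufin fluorescence was read at 0 and 20 min.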
ERG-DNA inh = ERG Ets/DNA interaction inhibition; P11308; fluorescence polarization, His-ERG Ets domain / labelled DNA; Potency, µM (series often up to 76.9 µM), for the others: top-dose FP activity, negative = inhibition, usual class: inhibitors; 0.028% of 370,000 active; AID 624246; active = well fitted inhibition curve with a large enough effect in the polarisation, with a control signal flat; inconclusive = small, poorly fitted or top-dose-only effect, or effect the other way, or a change in a side signal; inactive = no such curve, though single readings can be large or run the other way; the % refers to the polarisation;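 note: polarization taken with two DNA probes labelled with fluorescein and Texas red; potency is the fitted concentration of half-maximal effect; % of control where 0% means no effect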
Target sequence (P11308 whole entry, looked up, the tested form may be a part): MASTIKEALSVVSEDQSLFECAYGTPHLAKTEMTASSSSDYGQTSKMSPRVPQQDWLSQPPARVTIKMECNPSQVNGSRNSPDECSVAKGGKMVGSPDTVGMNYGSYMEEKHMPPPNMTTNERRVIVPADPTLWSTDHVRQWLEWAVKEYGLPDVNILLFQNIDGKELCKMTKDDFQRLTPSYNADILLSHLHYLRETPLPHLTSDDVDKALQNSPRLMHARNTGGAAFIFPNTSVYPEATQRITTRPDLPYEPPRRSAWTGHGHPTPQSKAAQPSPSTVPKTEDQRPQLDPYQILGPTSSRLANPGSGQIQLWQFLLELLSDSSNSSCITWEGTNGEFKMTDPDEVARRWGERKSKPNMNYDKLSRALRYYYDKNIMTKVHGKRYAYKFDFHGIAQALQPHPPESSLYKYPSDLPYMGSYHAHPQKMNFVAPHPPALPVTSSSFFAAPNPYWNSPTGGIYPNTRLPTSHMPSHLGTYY
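His-tagged ERG Ets domain (1 uM in the protein solution; 300mM KCl, 50mM Tris-HCl, 1mM EDTA, 1mM DTT, pH 7.5) received compound, then a probe mix of 5 nM fluorescein-DNA and 100nM Texas-615-DNA. Fluorescence polarization was read for both dyes.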
Nrf2 ARE act = Nrf2 pathway activation; AREc32 ARE-luciferase reporter (MCF7-derived line), luminescence, 24 h; Potency, µM (doses to about 46.1 µM), without a hit: top-dose activation, hits mostly activators; 0.31% of 410,000 active; note: potency is the fitted concentration of half-maximal effect; % of control where 0% means no effect; nearly all actives have a fitted effect of over 65% in size
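ARE-driven firefly luciferase activity in AREc32 cells measured after a 24 hr compound exposure at 37 deg C, using Steady-Glo reagent and a 30 min room-temperature hold.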
Active calls of the source: *; ? = inconclusive; . = no result shown; [ ] = dose if it differs, or a comment. A selection: hits, their analogues and other compounds. The true share with any hit is near 2.7%. Unless noted, calls come from the whole dose curve; as a rule, active = well fitted curve in the direction sought with a large enough effect; inconclusive = small, poorly fitted or top-dose-only effect, or another doubt; inactive = no such curve, though single readings can be large; an effect the other way counts as inactive or inconclusive.

SMILES	A549 tox	Nrf2 inh	ALOX12 inh	LDHA block	ERG-DNA inh	Nrf2 ARE act
Cc1cc(-c2ccc(C)c(S(=O)(=O)Nc3cccc(C#N)c3)c2)on1	-24%	7.3µM*	?	-3	4%	0%
Cc1cc(OC(C)C(=O)N2CCN(c3ccc(F)cc3)CC2)c2c(C)c(C)c(=O)oc2c1 (configuration not stated)	-18%	26µM*	-13%	0	5%	-1%
O=C(Cn1ccc2ccccc21)Nc1ccc2c(c1)OCCO2	.	.	-39%	-2	.	.
Cc1ccc(C)c(-c2nnc(NC(=O)C3=COCCO3)o2)c1	-2%	-1%	2%	3	-9%	3%
C[C@H](CO)N1C[C@H](C)[C@@H](CN(C)C(=O)Nc2ccc(C(F)(F)F)cc2)Oc2c(NC(=O)Nc3ccc(C(F)(F)F)cc3)cccc2C1=O	?	?	?	8	19%	-4%
Cc1cc(C)cc(-n2cccc2)c1	.	.	?	1	.	.
COc1cccc(N2CCN(c3nc(C(=O)NCc4ccncc4)cs3)CC2)c1	.	.	49%	.	.	.
COc1cc(OC)c(N(C)S(=O)(=O)c2cccc(C(=O)NCc3cccs3)c2)cc1Cl	.	.	10µM*	-4	.	-2%
CC(C)NC(=O)CN(C)CC(O)COc1cc(Cl)ccc1Cl (configuration not stated)	.	.	?	0	.	.
Cc1cc(NC(=NC2CC2)c2ccccc2)n(-c2ccccc2)n1	2%	-6%	-2%	-23	-2%	0%
O=C(O)c1ccc(CSc2nnnn2-c2ccc(F)cc2)cc1	1%	-19%	-12%	-6	-12%	0%
Cc1cc(Nc2cccc(Cl)c2)nc2ccc(NC(=O)c3cncc(Br)c3)cc12	?	18µM*	-42%	-5	1%	-2%
CCOc1ccc(-c2csc(/C(C#N)=C\c3ccc(O)c([N+](=O)[O-])c3)n2)cc1	16µM*	?	-20%	-5	7%	0%
O=c1[nH]c(=S)[nH]nc1Cc1ccc(Cl)c(Cl)c1	2%	-19%	6.3µM*	-1	-3%	0%
COC(=O)c1ccc(-c2csc(NC(=O)c3ccc(S(=O)(=O)N4CCc5ccccc5C4)cc3)n2)cc1	11%	6%	-13%	-7	4%	-1%
OCCCCCN=c1cc(-c2ccccc2)oc2ccc(Cl)cc12	?	?	109%	-1	0%	29%
Cc1ccc(-n2c(O)c(C=NCc3ccccn3)c3ccccc3c2=O)cc1C	-15%	10µM*	-11%	-6	-9%	10%
COc1cc(OC)c(C2CC(=O)N3CN(c4ccccc4)CSC3=C2C#N)cc1OC (configuration not stated)	.	13%	2.8µM*	24	-6%	0%
Cc1cccc(NS(=O)(=O)c2ccc(C)c(C(=O)NC3CCN(Cc4ccccc4)CC3)c2)c1	7%	8.2µM*	104%	2	17%	7%
COCCNc1nc(-c2ccc(NC(=O)C(C)C)cc2)cs1	.	.	?	6	.	.
Cc1ccc(C2NNC(=O)C2NC(=O)c2ccccc2)cc1 (configuration not stated)	4%	.	25µM*	-6	-2%	0%
Cc1ccc(C(=O)/C=C/c2cccc(NC(=O)C(F)(F)F)c2)o1	.	.	?	16	.	.
FC(F)(F)c1cccc(C=Nc2cccc3c(N=Cc4cccc(C(F)(F)F)c4)cccc23)c1	.	.	?	16	.	.
COc1ccc2c(c1)OC[C@H]1[C@H]2N2C(=O)CN(Cc3ccco3)C(=O)[C@@]2(C)[C@H]1c1ccccc1	9%	7%	7.1µM*	5	13%	0%
Cc1cc(-c2cccc([N+](=O)[O-])c2)nc2ccccc12	-6%	26%	-27%	-4	-18%	?
SMILES	A549 tox	Nrf2 inh	ALOX12 inh	LDHA block	ERG-DNA inh	Nrf2 ARE act
N#Cc1nc(-c2ccc(F)cc2)oc1N1CCN(Cc2ccccc2)CC1	.	.	?	-34*	.	.
COc1ccc(OC)c(C2CC(=O)N3CN(c4cccc(Cl)c4C)CSC3=C2C#N)c1 (configuration not stated)	5%	2%	11µM*	-3	-3%	0%
CCc1ccc2c(CN(C)CCOc3cccc(C)c3)cc(=O)oc2c1	.	.	?	1	.	.
COc1ccccc1Cn1[nH]nnc1=S	-3%	-9%	22µM*	-6	-1%	0%
Cc1cc(C)c(NC(=O)c2ccc(CN3CCc4ccccc4C3)cc2)c(C)c1	?	23µM*	0%	-4	9%	3%
COc1ccc(C2C(C(=O)Nc3ccc(C)cn3)=C(C)NC3=C2C(=O)CCC3)c(OC)c1 (configuration not stated)	.	.	21%	13	.	.
Fc1ccc2[nH]c3c(NCc4ccco4)ncnc3c2c1	-11%	12µM*	.	-21	.	.
Cc1ccccc1C(=O)N1CC2(Cc3ccccc3N([S+](C)(=O)[O-])C2)C1	.	.	45µM*	.	.	.
COc1ccc(C(=O)N2CCC3(CC2)NC(=O)N(c2cccc(F)c2)N3)c(OC)c1	.	.	1.3µM*	.	.	.
O=C(NCc1ccccc1)N1CC(Oc2cccc(-c3nc(-c4ccccc4)no3)c2)C1	.	.	9%	.	.	.
CN(C)CCOc1ccc(C(C)(C)c2ccccc2)cc1	1%	4%	?	-38*	-3%	0%
CNc1nc(N/N=C/c2cc([N+](=O)[O-])ccc2F)nc(Nc2ccccc2)n1	0%	7%	?	-1	-5%	5%
CCOC(=O)C1=C(C)NC2=C(C(=O)CCC2)C1c1cn(Cc2ccc(Cl)cc2Cl)nc1-c1ccccc1 (configuration not stated)	?	?	-7%	2	10%	4%
COc1ccc2[nH]cc(CCNc3ccnc(-c4ccc5c(c4)OCO5)n3)c2c1	.	.	45µM*	.	.	.
c1ccc(-c2nn3c(Cn4nnc5ccccc54)nnc3s2)cc1	-2%	-2%	14µM*	1	.	1%
FC(F)(F)c1ccccc1N/N=C1/CCc2ccccc21	.	.	10µM*	-1	.	.
CC(C)CNS(=O)(=O)c1ccc(CCC(=O)Nc2cc(Cl)ccc2Oc2ccccc2)cc1	-1%	.	483%	-2	1%	4%
Cc1c(Cl)cccc1NC(=O)c1n[nH]c(=O)c2ccccc12	.	.	?	-5	.	.
Nc1cccc(C(=O)c2ccncc2)c1	.	.	?	-11	.	.
CCC1(c2ccc(Cl)cc2)NC(=S)N(c2ccc(C)c(C)c2)N1 (configuration not stated)	0%	14%	?	-2	0%	0%
COC(=O)c1c(COC(=O)c2ccc(N3CCCS3(=O)=O)cc2)nc2ccccc2c1C	.	.	2%	4	.	.
CC(=O)c1c(C)[nH]c(C(=O)CSc2nnc(-c3ccccc3)o2)c1C	-14%	21µM*	0%	-2	-3%	0%
